Test results published in paper PMC7862700, “An all-to-all approach to the identification of sequence-specific readers for epigenetic DNA modifications on cytosine”.

Tests used:
Test in all cases: DAPPL (digital affinity profiling via proximity ligation, sequencing); 10 mM Tris-HCl pH 7.5, 50 mM NaCl, 1 mM DTT, 4% glycerol, room temperature, 30 min; GST-TFs on glutathione beads, 16-mer random dsDNA library, 0.1% formaldehyde crosslink after washing; high values mean tight binding
Conditions in all cases: protein: recombinant; tags: N-terminal GST; dsDNA, one strand shown
FLI1 = molecular target: T1, FLI1 (Homo sapiens, UniProt Q01543 1-452)
T1 sequence: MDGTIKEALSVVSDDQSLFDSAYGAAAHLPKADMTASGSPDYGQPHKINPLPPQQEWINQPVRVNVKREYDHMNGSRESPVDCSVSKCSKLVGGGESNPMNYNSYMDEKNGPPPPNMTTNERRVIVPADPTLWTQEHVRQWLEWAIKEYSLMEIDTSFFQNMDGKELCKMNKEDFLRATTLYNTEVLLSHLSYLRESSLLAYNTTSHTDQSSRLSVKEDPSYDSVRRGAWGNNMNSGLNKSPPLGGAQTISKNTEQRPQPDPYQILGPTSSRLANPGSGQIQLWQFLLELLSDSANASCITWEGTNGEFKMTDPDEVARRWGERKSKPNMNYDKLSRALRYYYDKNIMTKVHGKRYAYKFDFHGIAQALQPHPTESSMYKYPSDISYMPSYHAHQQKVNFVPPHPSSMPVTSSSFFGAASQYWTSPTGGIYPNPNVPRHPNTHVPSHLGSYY
Outline: (§1)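 Each value of binding signal is a hexamer's read frequency for a factor divided by the same hexamer's frequency in the tag-only sample. Barcoded, bead-captured GST fusions of human transcription factors made in yeast were pooled with that sample and incubated with 200 nmole of a random double-stranded 16-mer DNA library in Tris/NaCl/DTT/glycerol buffer at room temperature for 30 min. Washing, 0.1% formaldehyde crosslinking, proximity ligation, PCR and Illumina NextSeq500 sequencing followed.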

ELK1 = molecular target: T2, ELK1 (Homo sapiens, UniProt P19419 1-428)
T2 sequence: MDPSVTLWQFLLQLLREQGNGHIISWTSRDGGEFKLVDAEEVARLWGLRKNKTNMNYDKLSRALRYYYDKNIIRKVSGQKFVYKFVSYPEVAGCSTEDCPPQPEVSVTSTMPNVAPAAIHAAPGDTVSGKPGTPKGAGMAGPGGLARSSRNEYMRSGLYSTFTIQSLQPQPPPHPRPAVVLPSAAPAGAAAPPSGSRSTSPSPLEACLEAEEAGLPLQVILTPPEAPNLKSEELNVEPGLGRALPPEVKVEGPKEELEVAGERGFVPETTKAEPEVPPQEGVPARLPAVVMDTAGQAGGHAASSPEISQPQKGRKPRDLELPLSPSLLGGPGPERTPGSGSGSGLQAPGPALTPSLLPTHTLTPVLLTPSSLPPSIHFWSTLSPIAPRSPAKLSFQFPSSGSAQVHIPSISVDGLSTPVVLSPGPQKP
Outline: as §1

GABPA = molecular target: T3, GABPA (Homo sapiens, UniProt Q06546 1-454)
T3 sequence: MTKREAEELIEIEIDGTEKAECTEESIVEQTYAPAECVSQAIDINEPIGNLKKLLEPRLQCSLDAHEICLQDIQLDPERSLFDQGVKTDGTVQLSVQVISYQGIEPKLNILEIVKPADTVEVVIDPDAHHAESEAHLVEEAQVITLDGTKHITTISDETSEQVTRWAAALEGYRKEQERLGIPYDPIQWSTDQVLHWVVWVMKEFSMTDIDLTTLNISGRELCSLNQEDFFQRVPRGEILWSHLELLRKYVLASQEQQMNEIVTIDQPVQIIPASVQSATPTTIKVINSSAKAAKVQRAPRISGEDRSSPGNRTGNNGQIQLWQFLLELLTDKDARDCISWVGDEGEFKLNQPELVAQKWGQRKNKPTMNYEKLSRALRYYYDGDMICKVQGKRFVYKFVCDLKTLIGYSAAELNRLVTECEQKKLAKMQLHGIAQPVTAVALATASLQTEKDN
Outline: as §1

ERG = molecular target: T4, ERG (Homo sapiens, UniProt P11308 1-479)
T4 sequence: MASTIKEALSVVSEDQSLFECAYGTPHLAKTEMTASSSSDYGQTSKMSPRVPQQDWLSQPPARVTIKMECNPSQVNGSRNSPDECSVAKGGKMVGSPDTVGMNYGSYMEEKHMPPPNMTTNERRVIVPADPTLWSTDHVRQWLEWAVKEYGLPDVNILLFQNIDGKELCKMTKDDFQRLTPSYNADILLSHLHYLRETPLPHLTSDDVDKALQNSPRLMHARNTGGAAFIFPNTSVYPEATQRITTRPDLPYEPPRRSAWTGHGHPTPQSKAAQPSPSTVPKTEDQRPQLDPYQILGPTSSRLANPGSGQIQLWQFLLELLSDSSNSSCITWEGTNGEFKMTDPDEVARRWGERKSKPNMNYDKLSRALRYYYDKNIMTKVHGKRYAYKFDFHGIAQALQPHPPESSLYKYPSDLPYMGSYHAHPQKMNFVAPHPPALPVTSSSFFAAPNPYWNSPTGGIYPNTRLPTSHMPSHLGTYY
Outline: as §1

ELF1 = ELF1 (Homo sapiens, UniProt P32519 1-619)
ELF1, sequence (P32519 whole entry): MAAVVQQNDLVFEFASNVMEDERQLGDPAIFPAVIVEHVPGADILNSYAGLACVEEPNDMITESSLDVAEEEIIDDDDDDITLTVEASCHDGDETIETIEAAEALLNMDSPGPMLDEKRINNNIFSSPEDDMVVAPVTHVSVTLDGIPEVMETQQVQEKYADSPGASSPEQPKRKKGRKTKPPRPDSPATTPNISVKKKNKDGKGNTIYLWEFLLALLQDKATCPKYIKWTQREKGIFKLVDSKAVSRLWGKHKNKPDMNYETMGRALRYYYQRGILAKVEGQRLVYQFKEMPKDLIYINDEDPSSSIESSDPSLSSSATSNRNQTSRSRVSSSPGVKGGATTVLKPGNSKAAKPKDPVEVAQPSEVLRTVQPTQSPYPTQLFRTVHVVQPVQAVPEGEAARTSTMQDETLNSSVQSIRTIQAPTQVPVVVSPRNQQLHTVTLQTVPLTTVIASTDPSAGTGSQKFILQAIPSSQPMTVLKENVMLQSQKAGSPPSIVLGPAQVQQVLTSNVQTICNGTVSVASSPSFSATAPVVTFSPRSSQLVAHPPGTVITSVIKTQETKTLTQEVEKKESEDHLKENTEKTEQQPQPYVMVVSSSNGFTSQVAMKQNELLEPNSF
Outline: as §1

EHF = molecular target: T5, EHF (Homo sapiens, UniProt Q9NZC4 1-300)
T5 sequence: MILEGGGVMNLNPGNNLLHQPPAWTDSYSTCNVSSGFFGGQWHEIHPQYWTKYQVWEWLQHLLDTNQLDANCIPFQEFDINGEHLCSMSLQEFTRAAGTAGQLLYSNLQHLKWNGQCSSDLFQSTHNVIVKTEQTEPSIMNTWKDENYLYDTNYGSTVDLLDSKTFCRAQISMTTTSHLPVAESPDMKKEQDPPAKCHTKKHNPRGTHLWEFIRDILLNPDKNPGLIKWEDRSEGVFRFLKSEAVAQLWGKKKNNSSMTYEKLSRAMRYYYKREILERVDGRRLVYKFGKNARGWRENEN
Outline: as §1

SPI1 = SPI1 (Homo sapiens, UniProt P17947 1-270)
Outline: as §1

SPIB = SPIB (Homo sapiens, UniProt Q01892 1-262)
SPIB, sequence (Q01892 whole entry): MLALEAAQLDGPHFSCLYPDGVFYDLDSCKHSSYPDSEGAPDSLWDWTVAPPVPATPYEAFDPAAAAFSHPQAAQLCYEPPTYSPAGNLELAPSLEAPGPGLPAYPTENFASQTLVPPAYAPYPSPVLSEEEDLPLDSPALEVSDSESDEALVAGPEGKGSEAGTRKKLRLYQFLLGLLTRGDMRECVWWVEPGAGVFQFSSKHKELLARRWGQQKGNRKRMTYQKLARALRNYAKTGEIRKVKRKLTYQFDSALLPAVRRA
Outline: as §1

ELK3 = molecular target: T6, ELK3 (Homo sapiens, UniProt P41970 1-407)
T6 sequence: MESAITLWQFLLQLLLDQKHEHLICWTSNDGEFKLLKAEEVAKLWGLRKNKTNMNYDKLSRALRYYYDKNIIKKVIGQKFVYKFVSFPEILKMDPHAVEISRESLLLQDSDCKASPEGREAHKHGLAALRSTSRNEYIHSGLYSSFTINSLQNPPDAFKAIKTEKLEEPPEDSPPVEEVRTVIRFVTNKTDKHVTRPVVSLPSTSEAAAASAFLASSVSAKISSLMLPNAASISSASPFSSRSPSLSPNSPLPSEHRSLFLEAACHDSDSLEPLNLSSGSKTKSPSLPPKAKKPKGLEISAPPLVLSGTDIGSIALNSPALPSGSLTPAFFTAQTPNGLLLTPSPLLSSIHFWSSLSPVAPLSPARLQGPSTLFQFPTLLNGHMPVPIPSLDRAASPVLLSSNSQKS
Outline: as §1

Row | Sequence | binding signal (FLI1) | binding signal (ELK1) | binding signal (GABPA) | binding signal (ERG) | binding signal (ELF1) | binding signal (EHF) | binding signal (SPI1) | binding signal (SPIB) | binding signal (ELK3)
1 | AACGCC | 1.07 fold enrichment (6-mer frequency, TF over GST control) | 1.1 fold enrichment (6-mer frequency, TF over GST control) | 1.08 fold enrichment (6-mer frequency, TF over GST control) | 1.06 fold enrichment (6-mer frequency, TF over GST control) | 1.09 fold enrichment (6-mer frequency, TF over GST control) | 1.15 fold enrichment (6-mer frequency, TF over GST control) | 1.06 fold enrichment (6-mer frequency, TF over GST control) | 1.11 fold enrichment (6-mer frequency, TF over GST control) | –
2 | GGTATA | 1.04 fold enrichment (6-mer frequency, TF over GST control) | 1.16 fold enrichment (6-mer frequency, TF over GST control) | 1.02 fold enrichment (6-mer frequency, TF over GST control) | 1.05 fold enrichment (6-mer frequency, TF over GST control) | 1.09 fold enrichment (6-mer frequency, TF over GST control) | 1.11 fold enrichment (6-mer frequency, TF over GST control) | 1.07 fold enrichment (6-mer frequency, TF over GST control) | 1.06 fold enrichment (6-mer frequency, TF over GST control) | –
3 | ACGGCC | 1.1 fold enrichment (6-mer frequency, TF over GST control) | 1.13 fold enrichment (6-mer frequency, TF over GST control) | 1.12 fold enrichment (6-mer frequency, TF over GST control) | 1.09 fold enrichment (6-mer frequency, TF over GST control) | 1.09 fold enrichment (6-mer frequency, TF over GST control) | 1.09 fold enrichment (6-mer frequency, TF over GST control) | 1.09 fold enrichment (6-mer frequency, TF over GST control) | 1.26 fold enrichment (6-mer frequency, TF over GST control) | –
4 | AGGAAG | 1.24 fold enrichment (6-mer frequency, TF over GST control) | 1.32 fold enrichment (6-mer frequency, TF over GST control) | 1.24 fold enrichment (6-mer frequency, TF over GST control) | 1.63 fold enrichment (6-mer frequency, TF over GST control) | 1.23 fold enrichment (6-mer frequency, TF over GST control) | 1.57 fold enrichment (6-mer frequency, TF over GST control) | 2.12 fold enrichment (6-mer frequency, TF over GST control) | 1.44 fold enrichment (6-mer frequency, TF over GST control) | 1.26 fold enrichment (6-mer frequency, TF over GST control)
5 | ATCGTC | 1.11 fold enrichment (6-mer frequency, TF over GST control) | 1.17 fold enrichment (6-mer frequency, TF over GST control) | 1.06 fold enrichment (6-mer frequency, TF over GST control) | 1.03 fold enrichment (6-mer frequency, TF over GST control) | 1.05 fold enrichment (6-mer frequency, TF over GST control) | 1.1 fold enrichment (6-mer frequency, TF over GST control) | 1.04 fold enrichment (6-mer frequency, TF over GST control) | 1.15 fold enrichment (6-mer frequency, TF over GST control) | –
6 | CAGGAA | 1.63 fold enrichment (6-mer frequency, TF over GST control) | 1.57 fold enrichment (6-mer frequency, TF over GST control) | 1.5 fold enrichment (6-mer frequency, TF over GST control) | 1.83 fold enrichment (6-mer frequency, TF over GST control) | 1.48 fold enrichment (6-mer frequency, TF over GST control) | 1.79 fold enrichment (6-mer frequency, TF over GST control) | 1.96 fold enrichment (6-mer frequency, TF over GST control) | 1.69 fold enrichment (6-mer frequency, TF over GST control) | 1.57 fold enrichment (6-mer frequency, TF over GST control)
7 | TAGATT | 1.17 fold enrichment (6-mer frequency, TF over GST control) | 1.2 fold enrichment (6-mer frequency, TF over GST control) | 1.18 fold enrichment (6-mer frequency, TF over GST control) | 1.2 fold enrichment (6-mer frequency, TF over GST control) | 1.17 fold enrichment (6-mer frequency, TF over GST control) | 1.24 fold enrichment (6-mer frequency, TF over GST control) | 1.16 fold enrichment (6-mer frequency, TF over GST control) | 1.24 fold enrichment (6-mer frequency, TF over GST control) | –
8 | CCCTTG | 1.14 fold enrichment (6-mer frequency, TF over GST control) | 1.21 fold enrichment (6-mer frequency, TF over GST control) | 1.24 fold enrichment (6-mer frequency, TF over GST control) | 1.23 fold enrichment (6-mer frequency, TF over GST control) | 1.3 fold enrichment (6-mer frequency, TF over GST control) | 1.22 fold enrichment (6-mer frequency, TF over GST control) | 1.16 fold enrichment (6-mer frequency, TF over GST control) | 1.19 fold enrichment (6-mer frequency, TF over GST control) | 1.2 fold enrichment (6-mer frequency, TF over GST control)
